In PubChem BioAssay (NCATS):
Unmarked numbers belong to inactive results. Inconclusive results are not listed. Where a call stands in place of a potency, no number is given. The source made the active and inactive calls. Unless noted, calls come from the whole dose curve; as a rule, active = well fitted curve in either direction with a large enough effect (not every such curve was filed as active); inconclusive = small, poorly fitted or top-dose-only effect, or another doubt; inactive = flat fitted curve, though single readings scatter.

Assays:
[1] = AP1 Signaling Pathway (AID 357); details: ME-180 AP-1-bla reporter, EGF-induced, beta-lactamase ratio, 5 h; at 7.69 µM (top of the series) unless noted;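 note: ME-180 reporter cells stimulated with EGF at its EC50 level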
Outline: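 Titration-series screen for positive or negative modulators of EC50 EGF-induced signaling in ME-180 cells carrying an AP-1-driven beta-lactamase reporter. After 5 hours at 37 degrees Celsius, CCF4 460nm/530nm emission ratio gave %Activity; AC50 values derived.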

[2] = biological target: Cytochrome P450 1A2 (Homo sapiens) (UniProt P05177); experiment: p450-cyp1a2 (AID 410; calls by dose curve; note: potency is the fitted concentration of half-maximal effect)
Sequence of Cytochrome P450 1A2 (Homo sapiens) (P05177 whole entry, looked up): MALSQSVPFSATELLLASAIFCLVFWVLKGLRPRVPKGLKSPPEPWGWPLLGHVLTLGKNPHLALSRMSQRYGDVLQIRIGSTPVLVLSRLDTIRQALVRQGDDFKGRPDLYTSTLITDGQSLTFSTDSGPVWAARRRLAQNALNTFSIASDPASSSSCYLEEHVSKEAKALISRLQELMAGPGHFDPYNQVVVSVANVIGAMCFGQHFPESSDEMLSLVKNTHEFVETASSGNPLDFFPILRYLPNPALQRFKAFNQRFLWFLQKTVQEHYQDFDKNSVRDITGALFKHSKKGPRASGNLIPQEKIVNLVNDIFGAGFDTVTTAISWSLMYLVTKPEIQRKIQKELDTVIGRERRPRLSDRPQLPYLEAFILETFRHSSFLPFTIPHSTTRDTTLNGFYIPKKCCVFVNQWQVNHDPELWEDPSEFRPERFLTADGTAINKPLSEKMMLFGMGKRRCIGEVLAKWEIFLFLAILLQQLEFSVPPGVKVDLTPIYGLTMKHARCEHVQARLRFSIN
Outline: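 Human CYP1A2 (20nM) demethylated Luciferin-ME at its Km (100uM) in 100mM KPO4. After 10 min compound preincubation, NADPH regeneration ran the reaction 60 min at room temperature. Luciferin was read by luminescence, normalized to 57 uM furafylline.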

[3] = NFAT Signaling Pathway (AID 444); details: Jurkat NFAT-bla M1, carbachol, beta-lactamase ratio, 5 h; at 7.69 µM (top of the series) unless noted;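 note: carbachol stimulus at about its EC50 of 1 µM final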
Outline: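 Jurkat cells with NFAT-driven β-lactamase reporter and co-expressed M1 receptor, stimulated with carbachol (final 1 uM, ~EC50), compound titration, 5 h at 37 °C. CCF4 loaded 1 h at RT; 460/530 nm ratio gave %activity and AC50.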

[4] = Stat Signaling Pathway (AID 446); details: ME-180 SIE beta-lactamase reporter, IL-6 stimulated, 5 h; at 7.69 µM (top of the series) unless noted;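 note: ME-180 cervical cancer cells given 40 pM IL-6 alongside compound; SIE-controlled beta-lactamase reporter measured as 460/530 nm FRET emission ratio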
Outline: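 IL-6/STAT signaling read in ME-180 cells via an SIE beta-lactamase reporter. Stimulus was 40 pM IL-6 (its AC50) for 5 hrs, so both activation and inhibition register.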

[5] = biological target: Glucocorticoid receptor (Homo sapiens) (UniProt P04150); experiment: GR-GFP Redistribution (AID 450;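 active = compounds whose dose series gives a full or clear partial fitted curve of increased nuclear translocation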; note: potency is the fitted concentration of half-maximal effect); details: U2OS GR-GFP nuclear translocation, laser cytometry, 2 h
Sequence of Glucocorticoid receptor (Homo sapiens) (P04150 whole entry, looked up, the tested form may be a part): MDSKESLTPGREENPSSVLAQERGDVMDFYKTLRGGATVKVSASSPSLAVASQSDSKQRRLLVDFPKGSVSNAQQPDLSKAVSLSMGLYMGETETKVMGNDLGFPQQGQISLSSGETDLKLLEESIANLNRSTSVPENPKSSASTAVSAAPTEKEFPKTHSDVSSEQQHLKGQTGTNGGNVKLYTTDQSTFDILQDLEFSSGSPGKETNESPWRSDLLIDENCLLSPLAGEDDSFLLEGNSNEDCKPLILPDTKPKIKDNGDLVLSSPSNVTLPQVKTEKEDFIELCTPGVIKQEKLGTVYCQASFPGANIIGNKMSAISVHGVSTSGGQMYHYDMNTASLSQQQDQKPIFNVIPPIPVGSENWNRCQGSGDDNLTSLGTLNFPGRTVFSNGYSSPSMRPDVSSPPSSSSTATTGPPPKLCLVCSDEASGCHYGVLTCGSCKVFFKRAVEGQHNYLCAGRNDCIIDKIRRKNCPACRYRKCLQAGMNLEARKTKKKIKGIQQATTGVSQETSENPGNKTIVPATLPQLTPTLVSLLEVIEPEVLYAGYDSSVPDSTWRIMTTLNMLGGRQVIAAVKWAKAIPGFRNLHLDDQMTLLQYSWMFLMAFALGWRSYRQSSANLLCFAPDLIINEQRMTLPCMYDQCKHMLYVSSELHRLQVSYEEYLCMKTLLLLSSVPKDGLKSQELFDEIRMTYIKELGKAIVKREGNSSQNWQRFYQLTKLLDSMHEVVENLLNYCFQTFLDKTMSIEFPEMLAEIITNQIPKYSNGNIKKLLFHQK

[6] = biological target: Mitogen-activated protein kinase 10 (Mus musculus) (UniProt Q61831); experiment: JNK3 AlphaScreen Assay (AID 530);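 note: kinase came from lysate of stimulated human HepG2 cells; signal reports phosphorylation of biotinylated GST-cJun 1-79 at Ser73 with 10 µM ATP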
Outline: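 qHTS format: compounds tested as titrations against IL-1beta/TNF-alpha-activated HepG2 lysate JNK3 with biotin-GST-cJun substrate and 10 uM ATP at room temperature. Loss of anti-phospho-cJun AlphaScreen signal indicates inhibition.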

[7] = biological target: 3',5'-cyclic-AMP phosphodiesterase 4B (Homo sapiens) (UniProt Q07343); experiment: qHTS Assay for Inhibitors of PDE-IV (AID 607; active = well fitted activation curve with a large enough effect in the main read-out, with a control signal flat, not every such curve was filed as active)
Sequence of 3',5'-cyclic-AMP phosphodiesterase 4B (Homo sapiens) (Q07343 whole entry, looked up): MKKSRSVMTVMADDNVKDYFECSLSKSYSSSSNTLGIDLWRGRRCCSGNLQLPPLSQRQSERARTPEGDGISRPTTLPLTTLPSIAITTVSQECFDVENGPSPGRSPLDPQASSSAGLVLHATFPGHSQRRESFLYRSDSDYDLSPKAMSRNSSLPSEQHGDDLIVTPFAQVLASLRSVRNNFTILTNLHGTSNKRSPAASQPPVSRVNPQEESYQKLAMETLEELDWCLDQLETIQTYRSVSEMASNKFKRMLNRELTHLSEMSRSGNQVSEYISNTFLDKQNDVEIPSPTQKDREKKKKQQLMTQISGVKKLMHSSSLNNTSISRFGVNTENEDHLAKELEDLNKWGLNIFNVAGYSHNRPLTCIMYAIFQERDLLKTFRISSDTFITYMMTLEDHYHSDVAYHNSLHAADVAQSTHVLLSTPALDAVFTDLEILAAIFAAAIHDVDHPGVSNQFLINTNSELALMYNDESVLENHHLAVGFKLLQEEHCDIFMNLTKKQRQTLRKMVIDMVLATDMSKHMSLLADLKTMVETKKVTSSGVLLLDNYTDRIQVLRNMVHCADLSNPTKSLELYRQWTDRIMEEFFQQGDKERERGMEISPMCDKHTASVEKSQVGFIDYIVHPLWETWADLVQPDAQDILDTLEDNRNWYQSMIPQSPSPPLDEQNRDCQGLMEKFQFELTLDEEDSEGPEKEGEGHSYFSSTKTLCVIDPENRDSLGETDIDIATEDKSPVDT
Outline: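 Live HEK293 cells with a modified cyclic nucleotide-gated (CNG) channel report intracellular cAMP via membrane-potential dye fluorescence (ex 535/em 590 nm). Endogenous PDE-IV was targeted. Compounds were tested at up to 22.9 uM final; RO 20-1724 100 uM served as control.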

[8] = biological target: Glucocorticoid receptor (Homo sapiens) (UniProt P04150); experiment: GR-EFC Redistribution (AID 451; calls by dose curve; note: potency is the fitted concentration of half-maximal effect); details: CHO-K1 GR-EFC translocation, beta-gal luminescence, 2 h
Outline: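 CHO-K1 cells expressing nuclear EA and GR-ED fragments of b-gal; compounds titrated up to 46 uM final, 2 h at 37 C. GR nuclear translocation read as complemented b-gal luminescence after 1 h RT detection.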

[9] = biological target: Guanine nucleotide-binding protein G(i) subunit alpha-1 (Homo sapiens) (UniProt P63096); experiment: qHTS Assay for Inhibitors of RGS12 GoLoco Motif Activity (Green Fluorophore) (AID 879; active = well fitted curve in the direction sought with a large enough effect; an effect the other way counts as inactive or inconclusive;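 note: negative values mean loss of peptide binding seen as reduced polarization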)
Sequence of Guanine nucleotide-binding protein G(i) subunit alpha-1 (Homo sapiens) (P63096 whole entry, looked up): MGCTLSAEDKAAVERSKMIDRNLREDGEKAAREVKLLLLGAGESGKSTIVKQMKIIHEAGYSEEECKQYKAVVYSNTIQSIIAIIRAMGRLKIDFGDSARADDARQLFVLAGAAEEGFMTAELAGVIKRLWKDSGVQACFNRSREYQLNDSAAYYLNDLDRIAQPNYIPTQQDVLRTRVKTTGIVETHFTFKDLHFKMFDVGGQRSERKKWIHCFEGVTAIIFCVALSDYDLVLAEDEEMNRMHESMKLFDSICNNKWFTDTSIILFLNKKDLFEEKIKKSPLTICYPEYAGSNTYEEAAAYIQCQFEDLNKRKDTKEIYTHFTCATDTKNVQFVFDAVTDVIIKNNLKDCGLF
Outline: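 Fluorescence polarization assay: 50 nM Gαi1 with 10 nM FITC-labeled RGS12 GoLoco peptide in 10 mM Tris pH 7.5, 150 mM NaCl, 0.1 mM GDP, 0.05% NP40, 10 min at room temperature with compound.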

[10] = biological target: Cytochrome P450 2C19 (Homo sapiens) (UniProt P33261); experiment: qHTS Assay for Inhibitors and Substrates of Cytochrome P450 2C19 (AID 899; active = well fitted curve in the direction sought with a large enough effect; an effect the other way counts as inactive or inconclusive; note: nearly all actives have a fitted effect of over 60% in size)
Sequence of Cytochrome P450 2C19 (Homo sapiens) (P33261 whole entry, looked up): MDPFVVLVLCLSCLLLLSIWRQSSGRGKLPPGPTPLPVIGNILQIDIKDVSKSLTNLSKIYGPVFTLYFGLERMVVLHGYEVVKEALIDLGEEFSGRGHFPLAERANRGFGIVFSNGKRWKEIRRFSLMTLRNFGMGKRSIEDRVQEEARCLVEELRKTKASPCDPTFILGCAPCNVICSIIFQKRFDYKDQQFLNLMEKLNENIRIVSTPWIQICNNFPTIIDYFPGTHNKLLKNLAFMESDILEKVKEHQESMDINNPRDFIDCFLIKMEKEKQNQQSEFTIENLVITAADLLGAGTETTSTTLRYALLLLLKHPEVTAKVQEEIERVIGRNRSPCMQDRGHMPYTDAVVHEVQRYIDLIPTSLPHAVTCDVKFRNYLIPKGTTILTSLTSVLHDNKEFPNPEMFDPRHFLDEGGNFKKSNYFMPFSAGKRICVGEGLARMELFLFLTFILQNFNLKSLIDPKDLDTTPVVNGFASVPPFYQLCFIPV
Outline: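 Signal comes from luciferase acting on luciferin released by CYP2C19-mediated hydroxylation of Luciferin-H EGE, 10uM (KM). Assay mix: 5nM enzyme, 50mM KPO4; 60 min at 37C with NADPH regeneration. Data normalized against 57uM ketoconazole.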

[11] = biological target: Muscarinic acetylcholine receptor M1 (Rattus norvegicus) (UniProt P08482); experiment: qHTS Assay for Antagonists of Acetylcholine Muscarinic M1 Receptor: Kinetic Measurement of Intracellular Calcium Response (AID 943; active = well fitted curve in the direction sought with a large enough effect; an effect the other way counts as inactive or inconclusive;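 note: Fluo-4 calcium signal as peak divided by basal fluorescence over 4 min; nearly all actives have a fitted effect of over 75% in size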)
Sequence of Muscarinic acetylcholine receptor M1 (Rattus norvegicus) (P08482 whole entry, looked up): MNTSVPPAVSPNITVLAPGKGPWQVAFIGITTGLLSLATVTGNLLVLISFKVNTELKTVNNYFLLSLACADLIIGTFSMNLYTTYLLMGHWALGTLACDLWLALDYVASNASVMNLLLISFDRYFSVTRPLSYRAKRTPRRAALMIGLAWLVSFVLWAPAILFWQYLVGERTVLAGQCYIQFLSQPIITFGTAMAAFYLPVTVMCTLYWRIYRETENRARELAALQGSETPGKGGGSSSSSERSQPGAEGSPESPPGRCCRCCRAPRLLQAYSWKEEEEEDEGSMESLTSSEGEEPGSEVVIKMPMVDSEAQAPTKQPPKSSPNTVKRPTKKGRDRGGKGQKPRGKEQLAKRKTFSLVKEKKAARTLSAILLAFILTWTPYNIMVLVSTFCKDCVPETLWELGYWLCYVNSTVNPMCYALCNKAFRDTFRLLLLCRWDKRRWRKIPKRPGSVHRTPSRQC
Outline: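 CHO cells stably expressing rat M1 were loaded with no-wash Fluo-4 dye for 1 h at 37C, pre-incubated 10 min with compound, then challenged with EC80 carbachol (100 nM final); kinetic calcium read 4 min, peak/basal ratio.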

[12] = biological target: Muscarinic acetylcholine receptor M1 (Rattus norvegicus) (UniProt P08482); experiment: qHTS Assay for Antagonists of Acetylcholine Muscarinic M1 Receptor: Measurement of IP-One Response (AID 944; active = well fitted curve in the direction sought with a large enough effect; an effect the other way counts as inactive or inconclusive; note: nearly all actives have a fitted effect of over 75% in size)
Outline: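 CHO cells expressing rat M1 receptor, recovered overnight, were pre-incubated 10 min with compound, then stimulated 30 min with carbachol at EC80 (200 nM) in LiCl-containing buffer, pH 7.4. IP1 accumulation was read by HTRF (620/665 nm).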

[13] = biological target: Pyruvate kinase (Leishmania mexicana) (UniProt Q27686); experiment: qHTS Validation Assay for Inhibitors of Leishmania Mexicana Pyruvate Kinase (AID 945; active = well fitted curve in the direction sought with a large enough effect; an effect the other way counts as inactive or inconclusive)
Outline: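 LmPYK E451W 0.2 nM; 0.5 mM PEP, 0.1 mM ADP, 7 mM MgCl2, 50 mM KCl, imidazole pH 7.2, 0.01% Tween 20, 0.05% BSA; 1 h RT; PKLight luminescence; DMSO-normalized.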

[14] = biological target: Pyruvate kinase PKM (Homo sapiens) (UniProt P14618); experiment: qHTS Assay for Activators of Human Muscle Pyruvate Kinase (AID 954; active = well fitted curve in the direction sought with a large enough effect, not every such curve was filed as active)
Sequence of Pyruvate kinase PKM (Homo sapiens) (P14618 whole entry, looked up): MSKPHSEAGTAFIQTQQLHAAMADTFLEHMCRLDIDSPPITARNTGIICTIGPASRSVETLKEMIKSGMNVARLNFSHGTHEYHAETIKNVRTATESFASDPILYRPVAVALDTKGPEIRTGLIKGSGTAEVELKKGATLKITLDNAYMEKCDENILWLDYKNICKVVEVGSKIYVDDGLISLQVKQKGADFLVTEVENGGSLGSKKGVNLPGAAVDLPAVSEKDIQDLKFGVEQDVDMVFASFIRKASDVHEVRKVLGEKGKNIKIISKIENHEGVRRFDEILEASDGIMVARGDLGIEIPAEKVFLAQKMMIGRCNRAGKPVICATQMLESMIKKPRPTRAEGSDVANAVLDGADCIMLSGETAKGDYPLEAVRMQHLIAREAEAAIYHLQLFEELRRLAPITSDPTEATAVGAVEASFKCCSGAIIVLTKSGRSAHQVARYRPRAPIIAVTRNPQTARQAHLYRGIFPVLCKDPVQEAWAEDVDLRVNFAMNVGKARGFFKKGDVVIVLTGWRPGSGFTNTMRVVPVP
Outline: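 Enzyme was run at intermediate activity so both inhibitors and activators could be detected. ATP formed from ADP and PEP by 0.1 nM human PKM2 during a 1 h room-temperature incubation was quantified by coupled luciferase luminescence.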

[15] = biological target: Alpha-galactosidase A (Homo sapiens) (UniProt P06280); experiment: Counterscreen for Glucocerebrosidase Inhibitors: qHTS Assay for Human alpha-Galactosidase at pH 4.5 (AID 992; active = well fitted curve in the direction sought with a large enough effect; an effect the other way counts as inactive or inconclusive)
Sequence of Alpha-galactosidase A (Homo sapiens) (P06280 whole entry, looked up): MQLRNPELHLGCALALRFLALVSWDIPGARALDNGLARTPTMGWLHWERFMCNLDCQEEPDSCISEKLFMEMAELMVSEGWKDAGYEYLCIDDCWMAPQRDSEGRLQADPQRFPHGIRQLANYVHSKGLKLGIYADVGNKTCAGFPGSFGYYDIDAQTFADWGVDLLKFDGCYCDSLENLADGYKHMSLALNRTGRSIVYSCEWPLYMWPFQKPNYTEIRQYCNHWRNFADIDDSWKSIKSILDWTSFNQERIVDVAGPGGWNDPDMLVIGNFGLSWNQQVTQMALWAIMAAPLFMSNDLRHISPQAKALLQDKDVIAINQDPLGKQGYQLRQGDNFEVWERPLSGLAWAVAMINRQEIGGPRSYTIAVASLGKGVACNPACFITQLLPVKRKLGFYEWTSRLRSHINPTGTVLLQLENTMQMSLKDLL
Outline: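 Read-out is 4-methylumbelliferone fluorescence (365 nm excitation, 440 nm emission) after a pH 10 NaOH/glycine stop. Reactions held 2 nM enzyme and 80 uM substrate at pH 4.5 for 20 min at room temperature.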

[16] = biological target: alpha-glucosidase (Oryza sativa, rice) (UniProt Q653V4); experiment: Counterscreen for Glucocerebrosidase Inhibitors: qHTS Assay for Rice alpha-Glucosidase at pH 5.0 (AID 997; active = well fitted curve in the direction sought with a large enough effect; an effect the other way counts as inactive or inconclusive)
Outline: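 Rice alpha-glucosidase (4 nM final) with 400 uM 4-methylumbelliferyl-alpha-D-glucopyranoside in citrate buffer pH 5.0, 20 min at room temperature, stopped at pH 10; fluorescence 365/440 nm, compounds 0.7 nM–77 uM, AC50 from Hill fits.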

[17] = biological target: Cytochrome P450 2C9 (Homo sapiens) (UniProt P11712); experiment: qHTS Assay for Inhibitors and Substrates of Cytochrome P450 2C9 (AID 883; active = well fitted curve in the direction sought with a large enough effect; an effect the other way counts as inactive or inconclusive; note: nearly all actives have a fitted effect of over 60% in size)
Sequence of Cytochrome P450 2C9 (Homo sapiens) (P11712 whole entry, looked up): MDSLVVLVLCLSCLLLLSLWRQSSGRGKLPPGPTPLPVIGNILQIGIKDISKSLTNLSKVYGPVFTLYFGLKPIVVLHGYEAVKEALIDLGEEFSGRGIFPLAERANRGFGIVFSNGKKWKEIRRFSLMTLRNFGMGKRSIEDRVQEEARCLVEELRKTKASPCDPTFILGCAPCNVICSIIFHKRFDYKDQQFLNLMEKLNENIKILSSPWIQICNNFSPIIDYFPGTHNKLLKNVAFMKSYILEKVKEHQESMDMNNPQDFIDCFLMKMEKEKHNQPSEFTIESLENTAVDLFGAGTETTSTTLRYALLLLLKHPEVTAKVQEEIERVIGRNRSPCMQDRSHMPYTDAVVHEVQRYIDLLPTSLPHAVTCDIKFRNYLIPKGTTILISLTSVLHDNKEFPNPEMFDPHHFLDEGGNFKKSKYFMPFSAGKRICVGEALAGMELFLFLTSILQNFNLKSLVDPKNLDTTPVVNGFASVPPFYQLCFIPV
Outline: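 Signal: luciferase luminescence reporting luciferin produced by CYP2C9. Conditions: 10nM enzyme, Luciferin-H 100uM at KM, 25mM KPO4, 37C, 60 min NADPH-driven reaction. Reference: 57uM sulphaphenazole as 100% inhibition.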

[18] = qHTS Assay for Identification of Small Molecule Antagonists for NFkB Signaling Pathway (AID 895; active = well fitted inhibition curve with a large enough effect in the signal ratio, with a control signal flat, not every such curve was filed as active; the % refers to the signal ratio)
Outline: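 ME-180 NFkB-bla cells (beta-lactamase under NFkB response element), plated overnight, treated with compound then 10 pM TNF alpha (about EC50) for 5 hrs at 37 C. LiveBLAzer FRET read at 460/530 nm emission, 405 nm excitation.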

Row | Compound | activity change, negative = inhibition [1] | Potency [2] | activity change, negative = inhibition [3] | activity, negative = inhibition [4] | Potency [5] [µM] | Potency [6] | Potency [7] | Potency [8] [µM] | outcome [9] | Potency [10] | Potency [11] | Potency [12] | outcome [13] | outcome [14] | outcome [15] | Potency [16] | Potency [17] | Potency [18]
1 | O=C(Nc1ccc(Nc2ccc3c(c2)C(=O)c2ccccc2C3=O)c2c1C(=O)c1ccccc1C2=O)c1ccccc1 | -0.845% | 1.58 µM (active) | 18.6% | 13% | > 46 | inactive | inactive |  |  |  |  |  |  |  |  |  |  | 
2 | CCCCC[C@H](CC(=O)NO)C(=O)N[C@@H](C(=O)N1CCC[C@H]1CO)C(C)C | 26.8% [at 38 µM] | inactive | 6.72% [at 38 µM] | 7.77% [at 38 µM] | > 46 |  | inactive | > 46 | inactive | inactive | inactive | inactive | inactive | inactive | inactive | inactive |  | 
3 | N[C@H](CS(=O)O)C(=O)O | 9.5% [at 38 µM] | inactive | 10.5% [at 38 µM] | 17.2% [at 38 µM] | > 46 |  | inactive | > 46 |  | inactive |  |  |  |  |  |  | inactive | 
4 | COC(=O)[C@@H]1[C@H]2C[C@H]3c4[nH]c5cc(OC)ccc5c4CCN3C[C@@H]2C[C@@H](OC(=O)c2cc(OC)c(OC)c(OC)c2)[C@@H]1OC | -23.7% [at 38 µM] | 15.8 µM (active) | 3.19% [at 38 µM] |  | > 46 | inactive | inactive | > 46 |  | inactive |  |  |  |  |  |  | inactive | 
5 | O=C(O)C(Cc1ccccc1-c1ccccc1)C(=O)O | 12.3% | inactive | 3.57% |  | > 46 | inactive | inactive | > 9.22 |  |  |  |  |  |  |  |  |  | 
6 | COc1cc2c3cc1Oc1cc(ccc1O)C[C@@H]1c4c(cc(OC)c(O)c4Oc4ccc(cc4)C[C@H]3[N+](C)(C)CC2)CC[N+]1(C)C | 5.87% | inactive | 0.638% | 21.4% |  | inactive | inactive |  |  | inactive |  |  |  |  |  |  |  | 
7 | OC[C@@H]1O[C@@H](n2cnc3c(NC4CCCCC4)ncnc32)[C@@H](O)[C@H]1O | -12.8% [at 38 µM] | inactive | 1.85% [at 38 µM] |  | > 46 |  | inactive | > 46 | inactive |  | inactive | inactive | inactive | inactive | inactive | inactive |  | inactive
